A selection: hits, their analogues and other compounds. The true share with any hit is near 13%.
RAM inhibit: blocks the yeast RAM network; S. cerevisiae dse1pr::URA3 reporter, 5-FOA growth OD615, 2 d; analog-sensitive cbk1-as2 kinase mutant strain; inhibition, % at 50 µM; actives 1.8% (n = 190,000); AID 868;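 active = inhibition above a set limit, 3 SD over mean compound inhibition, cut at about 8.4% in these data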;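 note: 0% = DMSO-only wells with no growth and 100% = 10 µM 1-NA-PP1 full growth; inhibition rescues growth on 5-FOA so higher OD means more RAM inhibition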
CHOP inh: inhibitors of CHOP induction in ER stress response. AID 2732. inhibition, % at 10 µM. CHO-K1 CHOP-promoter luciferase, tunicamycin-induced, 15-18 h. actives 3.8% (n = 220,000);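 active = compounds that reduced the stress-induced luciferase reporter signal by more than about 70% of percent inhibition, limit read from the data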;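 note: 0% = tunicamycin plus vehicle and 100% = wells without tunicamycin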
WT yeast gro inh: growth inhibition of WT yeast, mitochondrial fusion screen | mitochondrial fusion phenotypic screen, WT strain | inhibition, % at 10 µM | actives 2.1% (n = 190,000); in the data active = inhibition above about 58%; tested in S. cerevisiae
Lmaj promast: inhibitors of Leishmania major promastigote growth; inhibition, % at 10 µM; AID 1063; Leishmania major promastigotes, resazurin fluorescence viability; actives 9% (n = 200,000); in the data active = inhibition above about 50%;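 note: promastigotes grown with compound for 44 hours at 28 °C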
Active calls of the source: *; x = not tested or not shown.

SMILES	RAM inhibit	CHOP inh	WT yeast gro inh	Lmaj promast
O=C(CN1CCN(Cc2ccccc2Cl)CC1)N/N=C/C=C/c1ccccc1[N+](=O)[O-]	2	7	6	-4
CCOC(=O)C(NC(=O)NCc1ccc(OC)cc1)(OCC)C(F)(F)F (stereo unspecified)	-1	30	-2	-6
O=C(COc1ccc(Cl)cc1)NC1=NN(c2ccccc2)C(=O)C1	-1	27	34	-7
Cc1ccccc1-c1noc(CCC(=O)NCc2ccco2)n1	x	8	x	x
O=C(CSCc1ccccc1)N1CCN(c2cccc(C(F)(F)F)c2)CC1	5	85*	42	-10
CC1CCN(CCOCCOc2ccc(Br)cc2Cl)CC1	-1	-23	43	99*
CC1(C)C2([N+](=O)[O-])CN3CC1([N+](=O)[O-])CN(C2)C3c1ccc(O)c(O)c1 (stereo unspecified)	x	4	x	x
COc1cccc(-c2nc(CSCC(=O)N3CCc4ccccc43)c(C)o2)c1	8.8*	27	-14	-1
Cc1nc(N2N=C3/C(=C/c4ccc(F)cc4)CCCC3C2c2ccc(F)cc2)sc1C(=O)N(C)C (stereo unspecified)	5	40	74*	23
CSc1cccc(NC(=S)N2CCCN(Cc3ccccc3F)C2)c1	0	12	18	76*
O=c1[nH]c(Nc2nc3ccccc3o2)nc2c1CCCC2	3	97*	29	95*
COc1ccc(C/C(C)=N/NC(=O)c2cccnc2)cc1	0	-12	-18	-11
CCCCCCP(=O)(O)c1ccccc1	3	14	61*	-7
CC(C)c1ccc(NC(=S)NCc2cccs2)cc1	1	44	67*	5
Oc1ccccc1/C=N/Nc1ccccc1	1	6	79*	13
O=C(CCS(=O)(=O)c1cc(Br)cc2c1N(C(=O)C1CC1)CC2)N1CCN(c2ccccn2)CC1	1	23	15	4
O=C1/C(=C/c2ccc([N+](=O)[O-])cc2)C=C(c2ccccc2)N1c1ccc(O)cc1	4	81*	51	100*
O=C(Nc1ccc([N+](=O)[O-])cc1)c1nc[nH]c1C(=O)NC1CCCCC1	1	57	0	64*
Clc1ccc2oc(-c3cccnc3NCc3ccccc3)nc2c1	6	26	27	12
CCc1cc(C(=O)Cc2cnn(-c3ccccc3)c2)c(O)cc1O	5	77*	1	0
CC(C(=O)NC(C)(C)C)N(Cc1cccs1)C(=O)CCN1CCc2ccccc21 (stereo unspecified)	1	-3	16	26
CCSc1nnc(NC(=O)C2CCCN(S(=O)(=O)c3cnc[nH]3)C2)s1 (stereo unspecified)	1	4	-11	-8
O=C(O)CC1COc2ccccc2N1C(=O)c1ccccc1Cl (stereo unspecified)	4	0	-7	-2
Cc1ccc(N2C(=O)c3cccc4c(N5CCN(C)CC5)ccc(c34)C2=O)c2cccnc12	0	37	-6	4
O=C(COc1ccc(Cl)cc1)Nc1ccc(C(=O)NCc2cccnc2)cc1	0	-4	30	7
SMILES	RAM inhibit	CHOP inh	WT yeast gro inh	Lmaj promast
CCN(CC)S(=O)(=O)c1cccc(C(=O)N/N=C/c2ccc([N+](=O)[O-])o2)c1	1	-37	-8	100*
CN1CCN(CCC(=O)N2c3ccccc3Sc3ccc(Cl)cc32)CC1	3	12	10	101*
COc1cccc(OC)c1OCCCCN1CCCC1	0	23	66*	66*
CCc1ccc2nc(Nc3ccc(OC)cc3OC)c(C#N)cc2c1	5	-9	10	3
Cc1cc2oc(=O)cc(CN3CCN(S(=O)(=O)c4cccs4)CC3)c2cc1C	3	28	13	81*
COC(=O)c1ccc(NC(=O)COc2ccc(C3C(C#N)=C(N)Oc4c3ccc3ccccc43)cc2OC)cc1 (stereo unspecified)	2	27	-10	95*
Cc1ccc(S(=O)(=O)c2c(C)cc(C)nc2Cl)cc1	-1	7	3	-3
CCOc1cc(NS(C)(=O)=O)c(OCC)cc1NC(=O)c1cccs1	1	-3	28	23
C/C(=N\NC1=NCCN1)c1ccc(Cl)cc1	x	-1	x	x
O=C(CCc1ccccc1)Nc1nnc(-c2ccc3c(c2)OCCO3)o1	3	3	2	70*
CCc1ccc(CN(C)C(=O)CC2C(=O)NCCN2Cc2ccoc2)cc1 (stereo unspecified)	2	-1	-3	-1
C/C(=N\NC(=O)CNC(=O)c1ccncc1)c1ccc(C)cc1	2	17	13	3
CN(C)S(=O)(=O)c1ccc(N2CCCC2)c(C(=O)Nc2nc(-c3ccc(F)cc3)cs2)c1	7	18	-37	98*
C=CCSc1nc(Oc2ccccc2)c2sccc2n1	0	72*	2	8
CSc1cccc(NC(=S)N2CCC(N(C)C3CCCCC3C)CC2)c1 (stereo unspecified)	3	-3	-3	82*
CCc1ccc(C(=O)N2CCC(c3nc4ccccc4s3)CC2)cc1	0	13	0	87*
COc1ccc(C(=O)/C(C#N)=N/Nc2ccc([N+](=O)[O-])cc2)cc1	2	57	65*	56*
Cc1ccc(/C=N\Nc2nc3ccc(Cl)cc3[nH]2)o1	0	-2	20	99*
Cc1ccccc1OCCN(C#N)c1nc(N(C)C)nc(N(C)C)n1	4	29	28	2
COc1cc(NC(=O)c2cccs2)ccc1NC(=O)c1cc2ccccc2o1	6	91*	-6	-6
CCn1cc(C(=O)NCCCN2CCC(C)CC2)c(=O)c2cc(S(=O)(=O)N3CCCC3)ccc21	2	25	-4	-2
CSc1nnc(CCCCCCCCc2nnc(SC)o2)o1	x	20	x	x
CCN(CC)C(C)C(=O)N1c2ccccc2Sc2ccccc21 (stereo unspecified)	x	-10	x	x
CCNC(=S)N1CCc2cc(OC)c(OC)cc2C1COc1ccc(OC)cc1 (stereo unspecified)	1	6	-5	68*
Cc1noc(C)c1C(=O)OCC(=O)Nc1cc(Cl)ccc1Oc1ccccc1	11*	43	5	4
SMILES	RAM inhibit	CHOP inh	WT yeast gro inh	Lmaj promast
O=C(Nc1ccc(Cl)cc1)Nc1cc([N+](=O)[O-])ccc1F	0	71*	10	-5
Cn1ccc(C(=O)Nc2ccc(Br)cc2Br)n1	3	-1	9	0
O=C(CCN1CCN(C(=O)c2ccco2)CC1)Nc1ccc(F)cc1	2	26	-9	4
Cn1nnnc1Sc1ncnc2scc(-c3ccccc3)c12	1	25	26	70*
CC(C)(C)NCC(O)COCc1ccc(Cl)cc1 (stereo unspecified)	0	-18	2	-7
CC1=NN(C(N)=S)C(=O)C1N=Nc1ccccc1C (stereo unspecified)	4	-30	65*	8
c1ccc(-n2cc(CNCCc3cscn3)c(-c3ccc4c(c3)OCO4)n2)cc1	1	-24	5	16

Screening data (PubChem)
